# High-throughput results: PubChem BioAssay, several laboratories
# ALR inh – inhibitors of human sulfhydryl oxidase ALR; P55789; purified ALR, DTT oxidation, H2O2 HRP-luminol luminescence; actives 3.8% (n = 290,000); inhibition, % (test concentration not listed);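 active = mean replicate inhibition above about 79%, with every replicate also reaching it, limit read from the data; inconclusive = only one of the two criteria met; inactive = mean below limit and not every replicate reaching it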
# Target sequence (P55789 whole entry, looked up): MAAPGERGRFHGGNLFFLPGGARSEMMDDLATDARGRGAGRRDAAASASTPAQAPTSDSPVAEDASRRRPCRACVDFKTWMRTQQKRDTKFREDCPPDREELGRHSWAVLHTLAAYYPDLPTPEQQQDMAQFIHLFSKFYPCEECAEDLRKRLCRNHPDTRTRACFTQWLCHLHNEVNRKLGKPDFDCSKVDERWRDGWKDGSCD
# GRK2 aptamer HTS – inhibitors of human GRK2 displacing RNA aptamer; P25098; bead flow cytometry, FAM-aptamer displacement from GRK2; inhibition of aptamer binding, % at 10 µM; actives 0.59% (n = 330,000);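 active = inhibition of aptamer binding above 40%, roughly 3 SD of noise, on plates passing a quality check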;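 also: median bead fluorescence of bound FAM aptamer so fluorescent compounds give negative values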
# Rce1 inh – yeast Ras-converting enzyme inhibition. Q03530. yeast membranes, quenched prenylated peptide cleavage fluorescence. calls only. actives 0.27% (n = 290,000);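 active = fall in fluorescence gain of 50% or more versus controls, with final raw signal at or below 3038400; inconclusive = same 50% fall but final raw signal above 3038400; inactive = fall in fluorescence gain under 50%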;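 also: plate controls were neutral control wells for no effect and wells lacking membranes for full effect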
# Rtt109 HAT inh – C. albicans Rtt109 histone acetyltransferase inhibition; Q5AAJ8; purified Rtt109/Vps75, ThioGlo CoA-SH fluorescence, 4 h; inhibition, % at 34.9 µM; actives 0.16% (n = 330,000); AID 540336;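 active = inhibition of at least 50% in every replicate; inconclusive = best replicate reaches 50% inhibition but some replicates fall short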
# Target sequence (Q5AAJ8 whole entry, looked up): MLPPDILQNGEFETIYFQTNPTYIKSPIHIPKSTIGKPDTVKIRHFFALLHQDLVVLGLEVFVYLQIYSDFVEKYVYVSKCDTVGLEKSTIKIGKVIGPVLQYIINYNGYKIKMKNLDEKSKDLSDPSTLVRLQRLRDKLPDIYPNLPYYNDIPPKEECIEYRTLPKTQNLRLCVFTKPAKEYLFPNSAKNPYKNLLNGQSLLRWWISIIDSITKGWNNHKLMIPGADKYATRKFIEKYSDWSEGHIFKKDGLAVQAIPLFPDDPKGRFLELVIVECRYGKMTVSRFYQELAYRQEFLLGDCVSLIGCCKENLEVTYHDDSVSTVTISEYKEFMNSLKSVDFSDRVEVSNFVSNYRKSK
# HDAC3 inh – human HDAC3 inhibition | actives 0.15% (n = 320,000) | AID 2718 | O15379 | recombinant HDAC3, fluorogenic peptide/trypsin coupled, fluorescence | inhibition, % at 8.3 µM; in the data active = inhibition above about 26%, passing the limit was not always enough; inconclusive = no clear call, values can overlap the other calls
# Efflux pump inh – blocks antifungal efflux pumps in multiplex yeast assay; AID 485275; inhibition, % at 10 µM; actives 0.44% (n = 330,000); S. cerevisiae Candida pump triplex, Nile Red efflux;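 active = plate passing quality check with inhibition over a set limit, or well fluorescence over plate mean plus 4 SD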;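 also: Nile Red retained in pooled yeast measured as flow cytometry median fluorescence; 0% = buffer negative control and 100% = Enniatin B positive control; higher means more Nile Red kept so more efflux inhibition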
# GRK2 CP1 – confirmation of human GRK2 inhibitors displacing RNA aptamer. shares compounds with GRK2 aptamer HTS. bead-bound GRK2, FAM-aptamer displacement, flow cytometry. aptamer displacement, % at 10 µM. actives 4% (n = 2,000). AID 504451;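 active = aptamer displacement above 40%, near three times the noise of non-fluorescent compounds, on plates passing quality checks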;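 also: negative values mostly reflect intrinsic compound fluorescence rather than true enhancement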
# Aptamer quench 1 – quenches fluorescent RNA aptamer, GRK2 hit artifact. shares compounds with GRK2 aptamer HTS. Fluorescent RNA aptamer beads, quenching, flow cytometry; stronger effect = higher value. fluorescence change (kMESF span), kMESF (test concentration not listed). 110 tested, under 10 active. AID 504521;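 active = compounds whose bead fluorescence drops by more than 37 kMESF across the dose range, marking them as dye quenchers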
# Aptamer quench SP – counter-screen for GRK2 aptamer inhibitors: fluorescent aptamer quenchers; fluorescence response (% of DMSO), % at 10 µM; shares compounds with GRK2 aptamer HTS; AID 504580; 2,000 tested, under 10 active; Carboxyfluorescein RNA aptamer on beads, flow cytometry quenching; stronger effect = lower value;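 active = compounds that quench the bead-bound fluorescent RNA probe, cutting fluorescence to under half of the solvent control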;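 also: counterscreen run without GRK2 so only probe quenching by compound is measured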
# GRK2 CP2 – confirmation of human GRK2 inhibitors binding RNA aptamer site; shares compounds with GRK2 aptamer HTS; 360 tested, under 10 active; AID 504782; bead-bound GRK2, FAM-aptamer displacement, flow cytometry; inhibition of aptamer binding, % at 10 µM;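 active = inhibition of aptamer binding above 40%, about triple the noise seen with nonglowing compounds, on plates passing quality control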;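 also: negative values mostly come from compounds that fluoresce themselves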
# FAM quench SP – counter-screen for GRK2 binding hits: quenchers of fluorescent RNA aptamer; shares compounds with GRK2 aptamer HTS; 360 tested, under 10 active; fluorescence response vs DMSO, % at 10 µM; carboxyfluorescein RNA aptamer beads, flow cytometry quenching; stronger effect = lower value;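 active = response vs DMSO under 50%, meaning signal dropped by over half, treated as fluorescence quencher; inconclusive = no clear call, values can overlap the other calls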;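 also: labelled aptamer on streptavidin beads without GRK2 as a quench counter-screen; 100% = bead fluorescence of DMSO wells and lower means quenching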
# Numbers without * were called inactive; i = inactive; ? = inconclusive; . = no result given. An excerpt weighted towards active compounds, which were near 4.5% of everything screened.
SMILES,ALR inh,GRK2 aptamer HTS,Rce1 inh,Rtt109 HAT inh,HDAC3 inh,Efflux pump inh,GRK2 CP1,Aptamer quench SP,others
Cc1oc(-c2ccccc2Cl)nc1CS(=O)(=O)CC(=O)NCCc1ccccc1,70,1,i,-5,10,0,.,.,
COc1ccc(/C=N/NC(=O)c2cc(C)oc2C)cc1OC,-10,0,i,-4,6,0,.,.,
CN(C)/C=C/C=C1C(=O)CCCC1=O,33,42*,i,?,2,0,11,102,
Cn1ccs/c1=N\C(=O)Nc1cccc(C(F)(F)F)c1,1,0,i,-1,5,0,.,.,
COc1ccc(C(CNC(=O)C2COc3ccccc3O2)N2CCCC2)cc1 (centres undefined),-2,0,.,1,-2,0,.,.,
CCCOC1CCCN(C(=O)c2ccc3oc(C(C)C)nc3c2)C1 (centres undefined),-6,2,.,-6,1,0,.,.,
O=C1NCC(Nc2ccccc2Cl)C(=O)N1 (centres undefined),.,.,.,8,.,.,.,.,
COCCNC(=O)C/C(C)=N/NC(=O)C(=O)NC1CCCCC1,11,57*,i,-4,3,0,86*,101,Aptamer quench 1=-9.6
O=C(NCC1CCCO1)C1CCCN(Cc2cnn(-c3ccccc3)c2-n2cccc2)C1 (centres undefined),.,0,i,7,-2,0,-7,98,
COc1ccc(Cl)cc1C(=O)NNC(=S)NC(=O)c1cc(-c2ccccc2)nc2ccccc12,.,43*,i,5,13,0,-2,109,
C=CCC[C@H](Cc1ccc(F)cc1)C(=O)OC[C@H](C)NC(=O)[C@@H](CC=C)CC(=O)N[C@H](CO)Cc1ccccc1,-10,0,.,1,1,0,.,.,
COc1cc(NC(=O)c2ccccc2)c(OC)cc1NC(=O)CN1C(=O)N(C)C2(CCCCC2)C1=O,.,.,.,22,.,.,.,.,
COc1ccc(NC(=O)c2ccccc2[N+](=O)[O-])cc1,-2,51*,i,-7,6,1,.,.,GRK2 CP2=10;FAM quench SP=98
CC(Sc1nnc(C2CC2)n1C1CC1)C(=O)c1ccc(F)cc1 (centres undefined),6,4,.,0,-5,0,.,.,
O=C(N/N=C/c1cc(Br)c(O)c(Br)c1)c1cccnc1,39,1,i,2,0,0,.,.,
COC(=O)c1sc(NC(=O)COc2cccc(C)c2)nc1C,-5,72*,i,-11,-3,0,.,.,GRK2 CP2=-12;FAM quench SP=105
C[C@@H](C(=O)N1CCN(c2ccccc2)CC1)N1C(=O)C2CC=CCC2C1=O (some centres undefined),?,0,.,-4,-4,0,.,.,
O=c1ccc2cc(S(=O)(=O)N3CCOCC3)ccc2o1,0,56*,i,-2,3,0,-5,101,
CC(=O)c1cccc(NC(=O)CCS(=O)(=O)c2cccc3nonc23)c1,1,2,.,17,-18,0,.,.,GRK2 CP2=-21;FAM quench SP=110
O=C(O)CCc1ccc(-c2cccs2)n1CCC(=O)O,-11,9,i,0,-7,0,.,.,
Cc1nc(SCc2ccccc2)c([N+](=O)[O-])[nH]1,.,1,i,-2,.,0,.,.,
COc1ccc(Cc2c(O)nc(SC)n(C(C)=O)c2=O)cc1,10,100*,i,3,-1,0,-1,103,
CCCc1ccc(S(=O)(=O)NCc2nnc(SC)n2C)cc1,-30,0,i,5,0,0,.,.,
Cc1cc(/C=N/NC(N)=O)c(C)c(CO)c1,-16,77*,i,5,-2,0,3,98,
CCC(=O)N1c2ccc(S(=O)(=O)CCC(=O)Nc3ccc(OC)cc3OC)cc2CC1C (centres undefined),-11,5,i,0,2,0,.,.,GRK2 CP2=-29;FAM quench SP=102
SMILES,ALR inh,GRK2 aptamer HTS,Rce1 inh,Rtt109 HAT inh,HDAC3 inh,Efflux pump inh,GRK2 CP1,Aptamer quench SP,others
Cn1c(N)c(C(=O)COC(=O)Cc2cccc(C(F)(F)F)c2)c(=O)n(C)c1=O,-1,0,.,0,-7,0,.,.,
O=C(O)C1C2C=CC(C2)C1C(=O)Nc1ccc2c(c1)OCCO2 (centres undefined),-29,3,i,-4,3,0,.,.,GRK2 CP2=7;FAM quench SP=107
COc1ccc(S(=O)(=O)N2CCCCC2)cc1NC(=O)c1ccc(N2CCCC2=O)cc1,-2,79*,.,11,?,0,1,101,
COc1ccccc1NC(=O)CCS(=O)(=O)c1ccccc1,-2,0,i,-1,2,0,.,.,GRK2 CP2=-9;FAM quench SP=102
COc1cc(OC)cc(-c2c(-c3cccs3)c3cc(-c4cccc5[nH]ccc45)ccc3n2C)c1,-5,2,.,0,5,0,.,.,
CC(C)=NOc1nc(N(C)C)nc(N2CCOCC2)n1,-7,0,i,.,3,0,.,.,
CCN(CC)CCOC(=O)c1ccc(N/C=C(/C#N)c2nc(-c3cc4ccccc4oc3=O)cs2)cc1,-9,100*,i,1,22,0,97*,38*,
Nc1nc2c(nc(N3CCCCC3)n2[C@@H]2O[C@H](CO)[C@@H](O)[C@H]2O)c(=O)[nH]1,11,93*,i,17,1,0,-2,99,
O=C(c1ccccc1)c1c2c(cc3sc4ccccc4[n+]13)-c1cccc3cccc-2c13,-21,76*,.,9,5,0,70*,110,Aptamer quench 1=-5.5
O=C(CCc1n[nH]c(=O)[nH]c1=O)N/N=C/c1ccco1,-4,44*,.,.,5,0,25,96,
COc1ccc(C)cc1NC(=O)CN(C)S(=O)(=O)c1ccc2c(c1)CC(C)N2C(C)=O (centres undefined),-6,2,i,15,12,0,.,.,
Cn1cc(/C=N/NC(=O)c2cc3cc(Br)ccc3o2)c2ccccc21,-8,2,i,.,-3,0,.,.,
C/C(=N\NC(=O)c1cccs1)c1ccc2ccccc2c1,-9,12,i,0,-1,0,1,102,
CCOCCCNC(=O)C(Cc1ccccc1)NS(=O)(=O)c1ccc2c(c1)c(=O)n(C)c(=O)n2C (centres undefined),-1,2,i,2,-6,0,.,.,
